Assay results reported in ChEMBL document CHEMBL3988442, “University of Dundee, Small-Polar-MMV Screening Library” (2021).

Key:
[1] = biological target: T1, Aspartate--tRNA(Asp/Asn) ligase (Mycobacterium tuberculosis (strain ATCC 25618 / H37Rv)) (UniProt P9WFW3); assay: Assay for Asp RNA synthetase-1 from Mycobacterium tuberculosis; format: functional; set-up: scale not given: direction of the effect not stated beside the values; conditions: 30 µM; note: in the data most compounds retested in dose-response had high values
T1 sequence (whole entry): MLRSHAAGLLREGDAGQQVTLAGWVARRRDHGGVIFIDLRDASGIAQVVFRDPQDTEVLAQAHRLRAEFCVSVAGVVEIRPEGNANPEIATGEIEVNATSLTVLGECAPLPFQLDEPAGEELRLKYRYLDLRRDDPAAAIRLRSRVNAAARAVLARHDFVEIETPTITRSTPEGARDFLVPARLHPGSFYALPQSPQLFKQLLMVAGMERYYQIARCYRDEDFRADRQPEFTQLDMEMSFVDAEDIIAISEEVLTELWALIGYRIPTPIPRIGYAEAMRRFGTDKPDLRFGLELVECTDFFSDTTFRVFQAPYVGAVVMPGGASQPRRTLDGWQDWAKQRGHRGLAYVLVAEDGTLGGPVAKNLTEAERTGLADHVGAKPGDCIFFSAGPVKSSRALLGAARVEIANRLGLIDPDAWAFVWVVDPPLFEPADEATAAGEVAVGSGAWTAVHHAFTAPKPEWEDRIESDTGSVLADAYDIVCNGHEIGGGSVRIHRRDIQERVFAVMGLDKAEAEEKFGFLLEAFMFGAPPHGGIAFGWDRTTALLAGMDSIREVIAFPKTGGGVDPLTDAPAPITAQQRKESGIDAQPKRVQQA

[2] = biological target: Shiga toxin 2 (Escherichia coli O157:H7) (UniProt P09385+P09386); assay: E. coli 0.157:H7 Shiga Toxin SOP - stx2 screening assay; format: functional; set-up: scale not given: direction of the effect not stated beside the values; conditions: 30 µM

Structure (SMILES)	Percent Effect [1] [%]	Percent Effect [2] [%]
O=C(NCc1ccccn1)c1nnn(-c2ccc(Br)cc2)n1	-5.38	-13.6
Cc1nc(CN2CCN(C(=O)c3sccc3C3CC3)CC2)cs1	-4.27	13.6
O=C(CN1CCC(c2ccnn2CCO)CC1)NCC1CC1	-6.54	-19.2
Cc1cccc(OCCC(=O)N(C)CCC#N)c1C	0.839	8.57
Cn1cc(CCC(=O)N2C[C@H]3CC[C@@H]2CN(Cc2ccccc2)C3)cn1	2.92	-3.02
Cc1[nH]ccc1C(=O)Nc1cccc(CN2CCC(O)CC2)c1	0.958	-28.9
O=C1CCC2(CCN(Cc3nccs3)CC2)N1Cc1ccccc1	-2.78	13.1
O=C(c1ccco1)N1CCCC(c2cc(C(F)F)n3ncnc3n2)C1 (centres undefined)	-0.849	-7.72
CCCNCc1cc2c(C)cc(C)cc2n2c(=O)n(C)nc12	-5.73	-11.4
CC(C)CN1CCN(C(=O)Nc2cc(C(F)(F)F)c[nH]c2=O)CC1	-1.79	5.35
COCCN1CCC(NCc2ccc(C#N)cc2)C1 (centres undefined)	-2.03	-49.3
Cc1nccn1C1CCCN(C(=O)c2cc(O)nc3ccccc23)C1 (centres undefined)	1.77	5.42
O=C(Cn1ccc2ccccc21)NCc1ccc(C(=O)O)cc1	5.27	6.55
CCC1CCCCN1C(=O)c1ccc2[nH]nnc2c1 (centres undefined)	6.94	-3.51
COc1ccc(CNC(=O)NCc2c(C)cc(C)[nH]c2=O)cc1	4.97	34.9
O=C(CN1CCCC(c2ccc(C(=O)O)cc2)C1)NC1CC1 (centres undefined)	-1.07	6.8
Cn1nc2c(cc1=O)CN(Cc1nc(C(C)(C)C)no1)CC2	50.6	0.187
